# Source: PubChem BioAssay (NCATS)
# Inconclusive results are not listed. Unmarked numbers belong to inactive results. Active and inactive are the calls of the source. Calls follow the shape of the full dose curve. Numbered stars: 1 amine (or outer) side, 2 acyl side, 3 side chain; on linkers, the order of the positions; unused ones are H or OH. Bridge positions count the residues as written; N and C are the ends. Square brackets hold non-standard residues; d marks the D form. Peptide text beside a SMILES is read from it. I, II: the chains in the order shown. Actinocin(9to1) = Cc1c2oc3c(C)ccc(C(=O)[*:1])c3nc-2c(C(=O)[*:2])c(N)c1=O; NMeV = CN[C@H](C(=O)O)C(C)C; Sar = CNCC(=O)O
# Assay: Cell Viability - MRC5 (AID 434);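 also: potency reflects cytotoxicity seen as loss of intracellular ATP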
# Settings: MRC5 lung fibroblast viability, qHTS
# Text: NIH Chemical Genomics Center [NCGC]
# NIH Molecular Libraries Screening Centers Network [MLSCN]
# National Institutes of Environmental Health Sciences [NIEHS]
# National Toxicology Program [NTP]
# We have developed a 1536-well cell-based assay for quantitative high throughput screening (qHTS) against a number of cell lines to determine in vitro cytotoxicity of small molecules. This particular assay uses the MRC5 cell line which is derived from normal human lung fibroblasts.
# NCGC Assay Protocol Summary:
# The CellTiter-Glo luminescent cell viability assay (Promega) is a homogeneous method to measure the number of viable cells in culture. The end point readout of this assay is based on quantitation of intracellular ATP, an indicator of metabolic activity, using the luciferase reaction. Luciferase catalyzes the oxidation of beetle Luciferin to oxyluciferin and light in the presence of ATP. The luminescent signal is proportional to amount of ATP present.
# Using the CellTiter-Glo luminescent cell viability assay, the amount of cellular ATP was measured in the MRC5 cell line with complete culture medium following compound treatment for 40 hours. The assay was performed in opaque white Kalypsys 1536-well plates. In the screen, tamoxifen and doxorubicin were used as positive controls. Library compounds were measured for their ability to cause acute toxicity in the cell line, as reflected by a decrease in intracellular ATP levels, in a concentration-dependent manner. Data were normalized to the controls for basal activity (DMSO only) and 100% inhibition (100 uM tamoxifen). AC50 values were determined from concentration-response data modeled with the standard Hill equation.
# qHTS protocol for CellTiter Glo MRC5 cellular assay
# [Step] [Parameter] [Value] [Description]
# 1. Reagent; 5 uL; 1500 MRC5 cells/well
# 2. Time; 5 hr; 37 °C incubation
# 4. Controls; 23 nL; Tamoxifen 0.34 uM to 100 uM & Doxorubicin 0.02 nM to 100 uM
# 5. Time; 40 hr; 37 °C incubation
# 6. Reagent; 5 uL; CellTiter Glo reagent
# 7. Time; 20 min; Room Temperature
# 8. Detection; Luminescence; Viewlux plate reader
# Keywords: cell viability, cytotoxicity, MRC5 cell line, luminescence, NTPHTS, NTPHTS_NCGC, NIEHS, EPA, DSSTox, MLSMR, MLSCN, NIH Roadmap, qHTS, NCGC
# Potency is read from the fitted curve at half-maximal effect.
row,SMILES,Potency
1,CC(=O)Oc1ccc(C(c2ccc(OC(C)=O)cc2)c2ccccn2)cc1,> 92 µM
2,"Cc1c2oc3c(C)ccc(C(=O)N[C@@H]4C(=O)N[C@H](C(C)C)C(=O)N5CCC[C@H]5C(=O)N(C)CC(=O)N(C)[C@@H](C(C)C)C(=O)O[C@@H]4C)c3nc-2c(C(=O)N[C@@H]2C(=O)N[C@H](C(C)C)C(=O)N3CCC[C@H]3C(=O)N(C)CC(=O)N(C)[C@@H](C(C)C)C(=O)O[C@@H]2C)c(N)c1=O (I: T[dV]P[Sar][NMeV] / II: T[dV]P[Sar][NMeV]; ester I:1-I:C, II:1-II:C; linker I:N-II:N via Actinocin(9to1))",> 92 µM
3,Nc1ccc(C(=O)O)cc1,> 92 µM
4,COc1cccc2c1C(=O)c1c(O)c3c(c(O)c1C2=O)C[C@@](O)(C(C)=O)C[C@@H]3O[C@H]1C[C@H](N)[C@H](O)[C@H](C)O1,19.5 µM (active)
5,CC(O)C(=O)O (centres undefined),> 92 µM
6,C=C(CC)C(=O)c1ccc(OCC(=O)O)c(Cl)c1Cl,> 92 µM
7,CC/C(=C(/CC)c1ccc(O)cc1)c1ccc(O)cc1,> 92 µM
8,O=C1OC(c2ccc(O)cc2)(c2ccc(O)cc2)c2ccccc21,> 92 µM
9,Oc1ccc(O)cc1,> 92 µM
10,COC1=CC(=O)C[C@@H](C)[C@]12Oc1c(Cl)c(OC)cc(OC)c1C2=O,> 92 µM
11,C[C@]12CC[C@@H]3c4ccc(O)cc4CC[C@H]3[C@@H]1CC[C@@H]2O,> 92 µM
12,CN(C)/N=N/c1nc[nH]c1C(N)=O,> 92 µM
13,CCCCCCc1ccc(O)cc1O,> 92 µM
14,NC(=NCCCCCCN=C(N)/N=C(\N)Nc1ccc(Cl)cc1)/N=C(\N)Nc1ccc(Cl)cc1,50 µM (active)
15,O=C(O)CCCCC(=O)O,> 92 µM
16,CC(=O)O[C@]1(C(C)=O)CC[C@H]2[C@@H]3C[C@H](C)C4=CC(=O)CC[C@]4(C)[C@H]3CC[C@@]21C,> 92 µM
17,Oc1c(I)cc(Cl)c2cccnc12,44.2 µM (active)
18,O=c1ccc2ccccc2o1,> 92 µM
19,C=CCc1ccc(O)c(OC)c1,> 92 µM
